In PubChem BioAssay AID1224853 (National Center for Advancing Translational Sciences (NCATS), 2016):
Inconclusive results are not listed. Values without a mark were called inactive. Activity calls are given as the source filed them. The call rests on the fitted dose curve; in most records, active means well fitted inhibition curve with a large enough effect; inconclusive means small, poorly fitted or top-dose-only effect; inactive means no such curve, though single readings can be large or run the other way.

Assay: Confirmation assay for measurement of the activity of small molecule inhibitors on Zika virus induced Caspase-3 activity in human astrocytoma cells
Settings: SNB-19 ZIKV-induced caspase-3/7, luminescence, 6 h; series mostly up to 46.1 µM; activity change, negative = inhibition: at the top concentration
Source text: National Center for Advancing Translational Sciences [NCATS] Johns Hopkins University School of Medicine Florida State University Assay Overview: Increase in the Caspase-3 activity indicates an activation of apoptosis cell death pathway caused by Zika virus infection in certain types of neuronal cells including human neural progenitor cells (hNPCs), astrocytes, and astrocytoma cell line (SNB-19). This cell-based caspase-3 activity assay measures the increased caspase-3 activity in the astrocytoma cell line (SNB-19) after a 6-hour Zika virus infection with a luminescence readout. A decrease in the luminescence signal in this assay by small molecule treatment indicates an inhibitory effect of that small molecule on the Zika virus induced caspase-3 activity that may correlate with its effect on reduction of Zika virus caused cell death.
Assay Protocol Summary: The medium for SNB-19 cells is composed of RPMI 1640 (ATCC, Cat.# 30-2001), 10% fetal bovine serum (FBS) (GE healthcare Life Sciences, Cat.# SH30071.03), and 1% Pen/Strep (Gibco, Cat.# 15140-122). A Caspase-Glo 3/7 assay kit (catalog number G8092; Promega, Madison, WI) was used to detect caspase-3 activity induced by Zika virus infection in human cells. The reagent mixture was reconstituted as described in the protocol from the manufacturer. Polystyrene tissue culture treated and PDL coated white plates were obtained from Greiner Bio-One (Monroe, NC). Cells were seeded in 384- or 1536-well assay plates and cultured at 37 C with 5% CO2 for 16 to 20 hours. The typical cell seeding density in the 1536-well plate assay is 250 cells/well in 3ul medium for SNB-19 cells in tissue culture treated plates. Compounds were added to cells and incubated for one hour before addition of ZIKV solution to cells (2 FFU/cell). After incubation at 37 C with 5% CO2 for 6 hours, the reagent mixture of Caspase-Glo 3/7 assay kit was added to each well, followed by incubation at room temperature for 30 minutes. The luminescence intensity of the assay plates was measured using a ViewLux plate reader (PerkinElmer). Data were normalized by using the cell-containing wells without ZIKV as a negative control (0% induction of caspase 3/7 activity) and wells containing ZIKV infected cells (Caspase-3 activity induced) as a positive control (100% induction of caspase 3 activity). The percentage inhibitions of the increased Caspase-3 activity by small molecule inhibitors were then calculated.

SMILES | activity change, negative = inhibition | Potency
CC(O)CN1CCN(CC(=O)[O-])CCN(CC(=O)[O-])CCN(CC(=O)[O-])CC1.[Gd+3] (centres undefined) | 11.9% | –
O=C(Nc1ccc(Br)cc1)c1cc(Br)cc(Br)c1O | – | 6.9 µM (active)
O=C1CCC[C@@H]2[C@H]3CCCN4CCC[C@@H](CN12)[C@@H]34 | 1.01% | –
Oc1ccc([C@H]2CNCc3c2ccc(O)c3O)cc1O | 9.68% | –
Cc1ccc([N+](=O)[O-])[c]2c1[O][Hg]2 | – | 10.9 µM (active)
S=C(SSC(=S)N1CCCCC1)N1CCCCC1 | -16.3% | –
O=S(=O)(CC1CS1)c1ccc(Oc2ccccc2)cc1 (centres undefined) | -24.8% | –
COC1(CS(=O)c2ccccc2)CCN(CCc2c[nH]c3ccc(F)cc23)CC1 (centres undefined) | 12.7% | –
CC(C)N[C@@H]1CCn2c(=O)[nH]c3cccc(c32)[C@@H]1O | -1.27% | –
CC(C)[C@H]1C(=O)N[C@H](CO)Cc2c[nH]c3cccc(c23)N1C | 2.51% | –
O=c1c2ccccc2[se]n1-c1ccccc1 | – | 17.3 µM (active)
COP(=S)(OC)SCN1C(=O)c2ccccc2C1=O | -5.52% | –
CC(C)[N+](C)(CCC(C(N)=O)(c1ccccc1)c1ccccc1)C(C)C | 1.37% | –
O=C1C=CC[C@@H]2[C@H]3CCCN4CCC[C@@H](CN12)[C@@H]34 | 18.5% | –
